Measured values published in the supplement of paper PMC7695840.
Where a name gives a salt, the structure may show the parent alone.

System: Staphylococcus aureus MW2 delta-mecA (mecA-)
Test: normalized GFP fluorescence (growth of mecA- strain) (fraction of control range); higher = more growth of mecA- strain
Conditions: compound concentration: 150 uM; cefoxitin: subinhibitory; fluorescent label: GFP
In short: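 Pre-induced S. aureus MW2 mecA+ (DsRed) and ΔmecA (GFP) cells were mixed 1:1 in LB with a daily-set subinhibitory cefoxitin dose. They were dispensed at 5 µL/well onto 150 μM compound (1.5% DMSO) in 1536-well plates, single replicate. Growth was 20 h at 37 °C, 90% humidity, unshaken, and DsRed (540/590) and GFP (485/520) were then read. Each channel was scaled per plate between the medians of the single-strain controls. Plates with high No Treatment ratios and rows with DsRed/GFP >10 were excluded.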

With `O=C(NCCO[N+](=O)[O-])c1cccnc1` [Nicorandil (Ikorel)] as the compound, how does the “normalized GFP fluorescence” value read?
The value was 0.624.

`CCOC(=O)[N-]c1c[n+](N2CCOCC2)no1` was tested. Which “normalized GFP fluorescence” value did it give?
Its value is 0.369.

`CCCCCCOC(=O)NC(=N)c1ccc(NCc2nc3cc(C(=O)N(CCC(=O)OCC)c4ccccn4)ccc3n2C)cc1` was tested. Which “normalized GFP fluorescence” value did it give?
Its value is 0.00832.

For `CC(C)Oc1ccc2c(=O)c(-c3ccccc3)coc2c1` [Ipriflavone], which “normalized GFP fluorescence” value is on record?
The value was 0.362.

For `C=C[C@H]1CN2CC[C@H]1C[C@@H]2[C@@H](O)c1ccnc2ccc(OC)cc12`, which “normalized GFP fluorescence” value is on record?
The value was 0.452.

With `CCOC(=O)[C@H](CCc1ccccc1)N[C@@H](C)C(=O)N1Cc2ccccc2C[C@H]1C(=O)O` as the compound, how does the “normalized GFP fluorescence” value read?
The value was 0.324.

How did the “normalized GFP fluorescence” value turn out when `CN(C)CCN(Cc1ccccc1)c1ccccn1` was run?
Its value is 0.488.

Which “normalized GFP fluorescence” value does the source give for `CC1Cc2ccccc2N1NC(=O)c1ccc(Cl)c(S(N)(=O)=O)c1` (stereo not given) here?
Its value is 0.39.

How did the “normalized GFP fluorescence” value turn out when `OCCOCCN1CCN(C(c2ccccc2)c2ccc(Cl)cc2)CC1` (stereo not given) was run?
The value was -0.0253.

How did the “normalized GFP fluorescence” value turn out when `CN[C@@H]1[C@H](O)[C@H](NC)[C@H]2O[C@@]3(O)C(=O)C[C@@H](C)O[C@H]3O[C@@H]2[C@H]1O` was run?
Its value is 0.198.

With `CCCCCCCCCCC[C@@H](C[C@@H]1OC(=O)[C@H]1CCCCCC)OC(=O)[C@H](CC(C)C)NC=O` as the compound, how does the “normalized GFP fluorescence” value read?
Its value is 0.94.

`O=C(O)c1cccnc1` [Niacin (Nicotinic acid)] was tested. Which “normalized GFP fluorescence” value did it give?
The value was 0.536.

With `N#CC[C@H](C1CCCC1)n1cc(-c2ncnc3[nH]ccc23)cn1` as the compound, how does the “normalized GFP fluorescence” value read?
Its value is 0.187.

For `Nc1nc(=O)c2nc(CNc3ccc(C(=O)N[C@@H](CCC(=O)O)C(=O)O)cc3)cnc2[nH]1`, which “normalized GFP fluorescence” value is on record?
Its value is 0.21.

With `Cc1ccccc1C(OCCN(C)C)c1ccccc1` (stereo not given) as the compound, how does the “normalized GFP fluorescence” value read?
The value was 0.779.

`Cc1cc2c(cc1CC(=O)c1sccc1S(=O)(=O)Nc1onc(C)c1Cl)OCO2` was tested. Which “normalized GFP fluorescence” value did it give?
The value was 0.251.

`CCOC(=O)[C@H](CCc1ccccc1)N[C@H]1CCCN2CCC[C@@H](C(=O)O)N2C1=O` [Cilazapril monohydrate (Inhibace)] was tested. Which “normalized GFP fluorescence” value did it give?
The value was 0.646.

With `Cc1ccnc(NS(=O)(=O)c2ccc(N)cc2)n1` as the compound, how does the “normalized GFP fluorescence” value read?
The value was 0.459.

`CN1C(=O)OC(C)(C)C1=O` was tested. Which “normalized GFP fluorescence” value did it give?
The value was 0.0459.

For `CCC1=C[C@@H]2CN(C1)Cc1c([nH]c3ccccc13)[C@@](C(=O)OC)(c1cc3c(cc1OC)N(C)[C@H]1[C@@](O)(C(=O)OC)[C@H](OC(C)=O)[C@]4(CC)C=CCN5CC[C@]31[C@@H]54)C2` [Vinorelbine (Navelbine)], which “normalized GFP fluorescence” value is on record?
The value was 0.108.

Which “normalized GFP fluorescence” value does the source give for `CC1(C)[C@@H](OC(=O)CCC(=O)O)CC[C@]2(C)[C@H]3C(=O)C=C4[C@@H]5C[C@@](C)(C(=O)O)CC[C@]5(C)CC[C@@]4(C)[C@]3(C)CC[C@@H]12` here?
Its value is 0.146.

With `C[C@@H]1CC(=O)NN=C1c1ccc(NN=C(C#N)C#N)cc1` [Levosimendan] as the compound, how does the “normalized GFP fluorescence” value read?
Its value is 0.00346.

How did the “normalized GFP fluorescence” value turn out when `C#C[C@]1(O)CC[C@H]2[C@@H]3CCC4=CC(=O)CC[C@@H]4[C@H]3CC[C@@]21CC` was run?
Its value is 0.305.

How did the “normalized GFP fluorescence” value turn out when `Cc1ccc(O)c([C@H](CCN(C(C)C)C(C)C)c2ccccc2)c1` [Tolterodine tartrate (Detrol LA)] was run?
The value was 0.08.

How did the “normalized GFP fluorescence” value turn out when `CC1CCC(NC(=O)N(CCCl)N=O)CC1` (stereo not given) was run?
The value was 0.55.

For `CCCCCCCCCC(=O)N[C@@H](Cc1c[nH]c2ccccc12)C(=O)N[C@H](CC(N)=O)C(=O)N[C@@H](CC(=O)O)C(=O)N[C@@H]1C(=O)NCC(=O)N[C@@H](CCCN)C(=O)N[C@@H](CC(=O)O)C(=O)N[C@H](C)C(=O)N[C@@H](CC(=O)O)C(=O)NCC(=O)N[C@H](CO)C(=O)N[C@@H]([C@H](C)CC(=O)O)C(=O)N[C@@H](CC(=O)c2ccccc2N)C(=O)O[C@@H]1C` [Daptomycin], which “normalized GFP fluorescence” value is on record?
The value was 0.013.

Which “normalized GFP fluorescence” value does the source give for `O=c1oc2cc(O)ccc2s1` [Tioxolone] here?
The value was 0.428.

For `CN1CCc2cccc3c2[C@H]1Cc1ccc(O)c(O)c1-3`, which “normalized GFP fluorescence” value is on record?
The value was 0.463.

With `Nc1cccc2c1CN(C1CCC(=O)NC1=O)C2=O` (stereo not given) [Lenalidomide] as the compound, how does the “normalized GFP fluorescence” value read?
Its value is 0.34.

`Cc1cn(-c2cc(NC(=O)c3ccc(C)c(Nc4nccc(-c5cccnc5)n4)c3)cc(C(F)(F)F)c2)cn1` [Nilotinib (AMN-107)] was tested. Which “normalized GFP fluorescence” value did it give?
Its value is 0.547.

For `CCCS(=O)(=O)Nc1ccc(F)c(C(=O)c2c[nH]c3ncc(-c4ccc(Cl)cc4)cc23)c1F` [Vemurafenib (PLX4032)], which “normalized GFP fluorescence” value is on record?
Its value is 0.416.

For `Cc1ccc(C(=O)Nc2ccc(S(=O)(=O)O)c3cc(S(=O)(=O)O)cc(S(=O)(=O)O)c23)cc1NC(=O)c1cccc(NC(=O)Nc2cccc(C(=O)Nc3cc(C(=O)Nc4ccc(S(=O)(=O)O)c5cc(S(=O)(=O)O)cc(S(=O)(=O)O)c45)ccc3C)c2)c1`, which “normalized GFP fluorescence” value is on record?
The value was 0.319.

For `C[C@]12C=CC(=O)C=C1CC[C@@H]1[C@@H]2[C@@H](O)C[C@@]2(C)[C@H]1CC[C@]2(O)C(=O)COC(=O)CCC(=O)O`, which “normalized GFP fluorescence” value is on record?
Its value is 0.461.

`C#C[C@]1(OC(C)=O)CC[C@H]2[C@@H]3CCC4=CC(=NO)CC[C@@H]4[C@H]3CC[C@@]21CC` (mixture of isomers) was tested. Which “normalized GFP fluorescence” value did it give?
The value was 0.0291.

Which “normalized GFP fluorescence” value does the source give for `O=C1CN(/N=C/c2ccc([N+](=O)[O-])o2)C(=O)N1` here?
The value was 0.0054.

With `CCOc1cc([C@@H](CS(C)(=O)=O)N2C(=O)c3cccc(NC(C)=O)c3C2=O)ccc1OC` as the compound, how does the “normalized GFP fluorescence” value read?
The value was 0.254.

Which “normalized GFP fluorescence” value does the source give for `OCCN1CCN(CCCN2c3ccccc3Sc3ccc(C(F)(F)F)cc32)CC1` here?
The value was 0.0603.

`O=C(O)C[C@H](O)C[C@H](O)/C=C/c1c(C2CC2)nc2ccccc2c1-c1ccc(F)cc1` [Pitavastatin calcium (Livalo)] was tested. Which “normalized GFP fluorescence” value did it give?
Its value is -0.0148.

For `COc1cc(C(=O)NCc2ccc(OCCN(C)C)cc2)cc(OC)c1OC`, which “normalized GFP fluorescence” value is on record?
Its value is 0.326.

With `Clc1ccc2nsnc2c1NC1=NCCN1` [Tizanidine HCl] as the compound, how does the “normalized GFP fluorescence” value read?
Its value is 0.539.
